This passage reports z-score, cell count and outcome results from PubChem BioAssay AID1645838 (ICCB-Longwood Screening Facility, Harvard Medical School, 2021).

Several values for one entry are separate records, joined by “and”; a condition that tells them apart may be missing. Identical values can stand only once. The campaign covered roughly 2,000 compounds. About 100 (5%) were called active. Cut-off read from the data, not from the text of the source: active = z-score above about 2; inactive = the rest. The sample as a whole holds a higher share of actives than the screen did. Where a structure was tested more than once in an assay, its records may differ in their call.

The test in a line: modulators of mitochondrial supercomplex assembly, cell-based, luminescence, Hoechst nuclei count (AID 1645838).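 For all read-outs here: control cybrid cells.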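 For z-score: higher means more mitochondrial supercomplex formation.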 The settings on record: Cells, luminescence/Hoechst cell count ratio, supercomplex reporter; for z-score: stronger effect = higher value; for cell count: measured here: cell number, Hoechst nuclei count; for outcome: library stock 10 mM.
The mark [1] stands for this setting: library stock concentration (final well concentration not given) 80 uM.
Setting [2] is: library stock concentration (final well concentration not given) 400 uM.
The mark [3] stands for this setting: library stock concentration (final well concentration not given) 2 mM.
Where [4] appears, read: library stock concentration (final well concentration not given) 10 mM.
The mark [5] stands for this setting: library stock concentration (final well concentration not given) 46 uM.
Where [6] appears, read: library stock concentration (final well concentration not given) 278 uM.
Where [7] appears, read: library stock concentration (final well concentration not given) 1.67 mM.

Turning to `COC(=O)C(CCSC)NC(=O)c1ccc(NCC(N)CS)cc1-c1ccccc1` (centres undefined), the z-score under setting [1] was -0.72 (inactive), the z-score under setting [2] was -0.795 (inactive), the z-score under setting [3] is -0.715 (inactive) and the z-score under setting [4] was -1.02 (inactive). Moreover, the cell count is 6120 under setting [1], 6350 under setting [2], 6090 under setting [3] and 5780 under setting [4].

As for `COc1ccc2c(c1)CN(C)CCS2`, the z-score under setting [1] was -0.906 (inactive), the z-score under setting [2] was -0.795 (inactive), the z-score under setting [3] is -1.04 (inactive) and the z-score under setting [4] is -1.49 (inactive). The cell count by setting is: under setting [1], 6210; under setting [2], 6190; under setting [3], 6290; under setting [4], 6260.

For `CCCCC[C@H](O)/C=C/[C@H]1C(=O)C[C@H](O)[C@@H]1C/C=C\CCCC(=O)NC(CO)CO`, the z-score was 1.15 (inactive) and the cell count stood at 4420.

For the compound `CCCCC/C=C\C/C=C\C/C=C\C/C=C\CCCC(=O)NC[C@]1(C)CCC[C@]2(C)c3ccc(C(C)C)cc3CC[C@@H]12`, the z-score was -0.12 (inactive) and the cell count is 4820.

Regarding `CCC(C)(C)C(=O)OC1CC(C)C=C2C=CC(C)C(CCC3CC(O)CC(=O)O3)[C@H]21` (some centres undefined), the z-score is -0.332 (inactive) under setting [1], -0.176 (inactive) under setting [2], -0.124 (inactive) under setting [3] and 3.34 (active) under setting [4]. For the same compound, the cell count reads like this: under setting [1], 6550; under setting [2], 6140; under setting [3], 6050; under setting [4], 2650.

As to `CCCCCCNC(=O)Nc1ccc(S(=O)(=O)Nc2ccc(CCNCC(O)COc3ccc(O)cc3)cc2)cc1` (centres undefined), the z-score under setting [1] was -0.212 (inactive), the z-score under setting [2] was 0.0631 (inactive), the z-score under setting [3] was -0.344 (inactive) and the z-score under setting [4] is 0.114 (inactive). Further, the cell count is, setting by setting: under setting [1], 5240; under setting [2], 4980; under setting [3], 5190; under setting [4], 4950.

For the compound `N#Cc1cccc(C#N)c1-c1nc2c3ccccc3c3cc(Cl)ccc3c2[nH]1`, the z-score was -0.238 (inactive) under setting [5], -0.156 (inactive) under setting [6], -0.196 (inactive) under setting [7] and 0.519 (inactive) under setting [4]. Moreover, the cell count by setting is: under setting [5], 6980; under setting [6], 6500; under setting [7], 7350; under setting [4], 6120.

In the case of `CCOc1ccc(-n2c(C(C)N(Cc3cccnc3)C(=O)Cc3ccc(F)c(C(F)(F)F)c3)nc3ncccc3c2=O)cc1` (centres undefined), the z-score runs as follows: under setting [1], -0.219 (inactive); under setting [2], -0.0969 (inactive); under setting [3], 0.0541 (inactive); under setting [4], -0.0286 (inactive). The cell count by setting is: under setting [1], 5590; under setting [2], 5490; under setting [3], 5970; under setting [4], 4780.

In the case of `CCOc1ccc(-n2c(C(C)N(Cc3cccnc3)C(=O)Cc3ccc(OC(F)(F)F)cc3)nc3ncccc3c2=O)cc1` (centres undefined), the z-score reads like this: under setting [1], 0.00539 (inactive); under setting [2], 0.51 (inactive); under setting [3], -0.332 (inactive); under setting [4], -0.306 (inactive). The cell count is, setting by setting: under setting [1], 4950; under setting [2], 4820; under setting [3], 4910; under setting [4], 4660.

On to `COc1ccccc1Oc1ccc(N(Cc2cccnc2)S(=O)(=O)CC(F)(F)F)cc1`, for which the z-score is 0.268 (inactive) under setting [5], -0.0606 (inactive) under setting [6], 2 (active) under setting [7] and 0.543 (inactive) under setting [4]. For the same compound, the cell count under setting [5] amounted to 6460, the cell count under setting [6] was 6750, the cell count under setting [7] is 6250 and the cell count under setting [4] was 5860.

As to `CCCCCCCCCCCCCCCCC/C=C/C(=O)O`, the z-score is 0.212 (inactive) and the cell count came out at 4980.

With `Cc1nc(Nc2ncc(C(=O)Nc3c(C)cccc3Cl)s2)cc(N2CCN(CCO)CC2)n1`, the outcome was “inactive; censored for cell count”. Under setting [5], the z-score is -0.0819 (inactive) and the cell count was 4850. Also, under setting [1], the z-score was 3.96 (active) and the cell count was 2250. Under setting [6], the z-score was 0.412 (inactive) and the cell count turned out to be 4290. In addition, under setting [2], the z-score was 5.15 (active) and the cell count was found to be 1990. Under setting [7], the z-score is 3.64 (active) and the cell count was determined as 2120. In addition, under setting [3], the z-score was 6.64 (active) and the cell count worked out at 1770. Further, under setting [4], the z-score is 3.97 (active) and the cell count amounted to 1700.

In the case of `CCCCC[C@@H](O)/C=C/[C@H]1[C@H](C/C=C\CCCC(=O)O)C(=O)C[C@@H]1O`, the z-score is -0.0856 (inactive) and the cell count was found to be 5040.

Take `CCC(=O)NCC1CC1c1cccc2c1CCO2` (centres undefined): the z-score was 0.0958 (inactive) under setting [5], 0.113 (inactive) under setting [6], -0.0496 (inactive) under setting [7] and -0.0795 (inactive) under setting [4]. The cell count under setting [5] amounted to 6660, the cell count under setting [6] is 6440, the cell count under setting [7] was 7030 and the cell count under setting [4] worked out at 7060.

With `O=c1cc(N2CCOCC2)oc2c(-c3cccc4c3sc3ccccc34)cccc12`, the z-score runs as follows: under setting [1], -0.493 (inactive) and 0.0213 (inactive); under setting [2], -0.14 (inactive) and 0.291 (inactive); under setting [3], 1.89 (inactive) and 3.23 (active); under setting [4], 0.374 (inactive) and 11.4 (active). Further, the cell count under setting [1] was 4940 and 6230; the cell count under setting [2] was 4400 and 5530; the cell count under setting [3] was 3070 and 3850; the cell count under setting [4] was 4020 and 1970.

Regarding `O=c1cc(N2CCOCC2)oc2c1ccc1ccccc12`, the z-score is, setting by setting: under setting [5], -0.263 (inactive); under setting [6], 0.075 (inactive); under setting [7], 0.0237 (inactive); under setting [4], -0.121 (inactive). For the same compound, the cell count under setting [5] worked out at 6320, the cell count under setting [6] came out at 6310, the cell count under setting [7] was 6270 and the cell count under setting [4] was 6380.

`O=c1cc(N2CCOCC2)oc2c(-c3ccccc3)cccc12`: the z-score is 0.00801 (inactive) and the cell count stood at 5270.

Consider `C[C@@H](O)CCC[C@@H](O)/C=C/[C@@H]1[C@@H](CCCCCCC(=O)O)[C@@H](O)C[C@H]1O`, for which the z-score is -0.0165 (inactive) and the cell count amounted to 5060.

As to `NC(=O)c1ccc(-c2nc(-c3ccc4c(c3)OCO4)c(-c3ccccn3)[nH]2)cc1`, the z-score was -0.0341 (inactive) and the cell count stood at 5380.

For `NC(=O)c1ccc2nc(-c3ccc(Oc4ccc(Cl)cc4)cc3)[nH]c2c1`, the z-score is 0.235 (inactive) under setting [1], 0.636 (inactive) under setting [2], 0.25 (inactive) under setting [3] and 2.04 (active) under setting [4]. The cell count is 4680 under setting [1], 4440 under setting [2], 4560 under setting [3] and 3840 under setting [4].

As for `NC(=O)c1ccc(-c2nc(-c3ccc4c(c3)OCCO4)c(-c3ccccn3)[nH]2)cc1`, the z-score was 0.107 (inactive) and the cell count was determined as 5540.

Take `CCCCCCCCCCCSCC(=O)O`: the z-score was -0.636 (inactive) and the cell count turned out to be 5540.

Turning to `CCCCCC(=O)/C=C/C=O`, the z-score is 3.38 (active) and the cell count amounted to 4570.

Regarding `CCCCCC(O)/C=C/C=O` (centres undefined), the z-score is -0.635 (inactive) and the cell count was 5350.

`CCCCCCCCCCCCCCCC(=O)NC(C)C`: the z-score was -0.641 (inactive) and the cell count is 5670.

Consider `CCCCCC/C=C\CCCCCCCC(=O)OCC`, for which the z-score is -0.872 (inactive) and the cell count was 5340.

For the compound `Cc1ccc(C)c(-n2sc3cc(F)ccc3c2=O)c1`, the z-score is -0.174 (inactive) under setting [5], -0.302 (inactive) under setting [6], -1.02 (inactive) under setting [7] and 1.44 (inactive) under setting [4]. For the same compound, the cell count was determined as 7370 under setting [5], 6230 under setting [6], 7150 under setting [7] and 2660 under setting [4].

In the case of `CS(=O)(=O)N1CCc2c(-c3cnc(N)nc3)nc(N3CCOCC3)nc21`, the outcome is “inactive; censored for cell count”. Besides, under setting [1], the z-score was -0.156 (inactive) and the cell count stood at 5660. Under setting [2], the z-score is 0.294 (inactive) and the cell count came out at 4440. Under setting [3], the z-score is 1.97 (active) and the cell count turned out to be 2590.

As for `CC1=C(C(=O)Nc2ccccc2C)C(c2cccc([N+](=O)[O-])c2)C2=C(CCCC2=O)N1` (centres undefined), the z-score runs as follows: under setting [1], 0.502 (inactive); under setting [2], 0.355 (inactive); under setting [3], -0.0592 (inactive); under setting [4], 0.0886 (inactive). For the same compound, the cell count under setting [1] came to 4870, the cell count under setting [2] was 4830, the cell count under setting [3] came to 4490 and the cell count under setting [4] worked out at 4680.

In the case of `CCCCCCCCCCCCCCCCC/C=C\C(=O)O`, the z-score is 0.0429 (inactive) and the cell count was determined as 4620.

`CCCCCCCC/C=C\CCCCCCCC(=O)NCC`: the z-score was 0.358 (inactive) and the cell count was determined as 5660.
